Bioassay records (PubChem BioAssay)
ERG-DNA inh: qHTS for Small Molecule Inhibitors of the ERG Ets/DNA interaction; 370,000 tested, 0.028% active; Transcriptional regulator ERG (Homo sapiens), P11308; fluorescence polarization, His-ERG Ets domain / labelled DNA; Potency, µM (doses to about 76.9 µM), usual class: inhibitors; active means well fitted inhibition curve with a large enough effect in the polarisation, with a control signal flat; inconclusive means small, poorly fitted or top-dose-only effect, or effect the other way, or a change in a side signal; inactive means no such curve, though single readings can be large or run the other way; the % refers to the polarisation;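 further: polarization taken with two DNA probes labelled with fluorescein and Texas red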
Target sequence (P11308 whole entry, looked up, the tested form may be a part): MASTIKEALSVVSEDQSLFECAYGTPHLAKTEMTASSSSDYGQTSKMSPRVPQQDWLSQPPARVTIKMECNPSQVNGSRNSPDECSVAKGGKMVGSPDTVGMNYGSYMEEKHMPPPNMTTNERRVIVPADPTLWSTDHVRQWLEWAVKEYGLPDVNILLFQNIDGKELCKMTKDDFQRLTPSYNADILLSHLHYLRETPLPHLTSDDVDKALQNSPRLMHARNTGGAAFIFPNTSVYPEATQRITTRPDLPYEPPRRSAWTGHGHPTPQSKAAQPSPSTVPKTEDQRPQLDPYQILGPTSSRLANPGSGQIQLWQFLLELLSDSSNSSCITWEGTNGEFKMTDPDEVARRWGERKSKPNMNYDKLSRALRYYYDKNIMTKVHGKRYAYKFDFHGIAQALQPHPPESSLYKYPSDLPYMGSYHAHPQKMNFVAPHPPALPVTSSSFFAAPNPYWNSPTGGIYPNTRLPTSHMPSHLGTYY
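His-tagged ERG Ets domain (1 uM in the protein solution; 300mM KCl, 50mM Tris-HCl, 1mM EDTA, 1mM DTT, pH 7.5) received compound, then a probe mix of 5 nM fluorescein-DNA and 100nM Texas-615-DNA. Fluorescence polarization was read for both dyes.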
Gal4-VP16 FLuc: VP16 counterscreen qHTS for inhibitors of ROR gamma transcriptional activity; 310,000 tested, 3.5% active; Drosophila S2 Gal4-VP16 UAS-luciferase, luminescence, 20 h; Potency, µM (series often up to 53.6 µM), hits mostly inhibitors;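 further: Gal4-VP16 expression switched on by copper sulfate through the metallothionein promoter; nearly all actives have a fitted effect of over 50% in size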
Giardia killer: Small Molecules that selectively kill Giardia lamblia: qHTS; 340,000 tested, 0.15% active; Giardia lamblia trophozoite viability; AID 540267, 2011; activity change, % at 7.66 µM, hits read low; in the data active means activity change below about -80%; inconclusive means between about -30% and that limit;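 further: parasites exposed to compound for two days anaerobically before the ATP read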
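Killing of trophozoites was scored by loss of ATP luminescence after a 48 hrs anaerobic exposure to compounds at 37 deg C, using 100 cells per well.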
RORg inh: qHTS for inhibitors of ROR gamma transcriptional activity; Nuclear receptor ROR-gamma (Mus musculus), P51450; Drosophila S2 Gal4-RORgamma UAS-luciferase reporter, 20 h; Potency, µM (titrated, usually from 53.6 µM), usual class: inhibitors; 310,000 tested, 5.4% active; further: nearly all actives have a fitted effect of over 60% in size
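ROR gamma transcriptional activity was tracked as Gal4-UAS luciferase output in stably transfected Drosophila Schneider cells, with compound added 1 hr before 700 uM copper sulfate induction and a 20 hr ambient-temperature incubation.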
a7 integrin act: qHTS for Activators of Integrin-Mediated Alleviation for Muscular Dystrophy | AID 624291, 2012 | Potency, µM (series often up to 38.3 µM), actives largely listed as activators | 350,000 tested, 0.064% active | alpha7betagal myoblasts, beta-gal FDG fluorescence, 48 h; further: nearly all actives have a fitted effect of over 60% in size
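alpha7betagal+/- myoblasts (passage 13, 250/well) treated 48 h at 37C with compounds at 1:260 dilution of DMSO stock. Lysed, then beta-galactosidase activity read as FDG fluorescence (ex 480/em 540) after 30 min, with pre-read for autofluorescence.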
Numbers stand for hits; - = inactive; ? = inconclusive; . = no result shown; [ ] = remark or other dose. This is one part of a sample in which hits are shown more often than they occur. Unless noted, the call rests on the fitted dose curve; in most records, active means well fitted curve in the direction sought with a large enough effect; inconclusive means small, poorly fitted or top-dose-only effect, or another doubt; inactive means no such curve, though single readings can be large; an effect the other way counts as inactive or inconclusive.

SMILES | ERG-DNA inh | Gal4-VP16 FLuc | Giardia killer | RORg inh | a7 integrin act
CCn1c(NC(=O)c2ccccc2)nc2ccccc21 | - | 2.51µM | - | 0.316µM | -
Cc1c(Cl)cccc1NC(=S)NCc1ccccc1 | - | . | - | . | -
CCn1cc(C(=O)N2CCCC2)c(=O)c2cc(S(=O)(=O)N3CCOCC3)ccc21 | - | - | - | 4.5µM | -
O=C(NC(=S)Nc1nc(-c2ccc(Cl)cc2)cs1)c1cccs1 | - | - | - | 0.79µM | -
CC1(C)COC(c2cccn2Cc2ccc(F)cc2Cl)=N1 | - | - | - | ? | -
CN(C)c1ccc(N=Nc2ccc(C(=O)O)cc2)cc1 | - | 1.41µM | ? | 0.501µM | -
CC(=O)OCC1(C)CN(c2ccccc2)NC1=O (centres undefined) | - | ? | ? | 13µM | -
O=C1c2ccccc2C(=O)c2c(NCc3cccnc3)cccc21 | - | 3.2µM | - | - | -
N#CC1=C(S)N=C(N)C(c2nc(-c3ccccc3)cs2)C12CCCCC2 (centres undefined) | - | ? | - | 10µM | -
CC(C)(C)C1CCc2onc(C(=O)Nc3cnn(Cc4ccc(F)cc4)c3)c2C1 (centres undefined) | - | 16µM | - | ? | -
Cn1c(N)c(C(=O)Nc2ccc(-c3ccccc3)cc2)sc1=S | - | - | - | - | -
Cc1cc(NCCN2CCOCC2)n2nc(C)c(-c3ccc(Cl)cc3)c2n1 | - | - | - | - | -
CN(C)c1ccc(C(=O)c2ccccc2)cc1 | - | - | - | - | -
Cc1c(Cl)cccc1NC(=O)c1ccc2c(c1)CCCN2S(C)(=O)=O | - | . | . | . | .
CCCC(=O)Nc1nn(C)c2nc3c(C)cccc3cc12 | - | - | - | - | -
COc1ccccc1OCC(=O)OC/C(O)=C(\C#N)c1nc2ccccc2[nH]1 | - | - | - | - | -
CCCCCCCc1nc2sc3c(c2c(=O)n1N)CC(C)(C)OC3 | - | - | - | - | -
CN(C)c1ccc(C(=O)N/N=C/c2ccccn2)cc1 | - | ? | - | 13µM | -
Cc1noc(C)c1-c1nc(NCc2cccs2)c2ccccc2n1 | . | - | . | - | .
COc1ccc(Cn2c(SCc3ccc(C)cc3)nc3cc(OC)c(OC)cc3c2=N)cc1Cl | - | 1.4µM | - | 4µM | -
Cc1cc(C)nc(-n2nc(C)cc2NC(=O)CNC2CCCCC2)n1 | - | 6.3µM | - | 2.5µM | -
Oc1ccc(N=Nc2ccc3ccccc3c2)cc1 | - | ? | - | 6.3µM | -
Cc1ccc(NC(=O)CSc2n[nH]c(=O)n2C2CC2)cc1S(=O)(=O)N1CCOCC1 | - | - | - | - | -
COCCCN(C(=S)Nc1c(C)cc(C)cc1C)C(C)c1ccccn1 (centres undefined) | - | ? | - | 14µM | -
COc1cc(C(=O)Nc2nc3ccccc3[nH]2)ccc1OC(F)F | - | 7.9µM | - | 5µM | -
SMILES | ERG-DNA inh | Gal4-VP16 FLuc | Giardia killer | RORg inh | a7 integrin act
C=CCn1c(-c2cc(-c3ccccc3)sc2N)n[nH]c1=S | - | 10µM | - | 2.24µM | -
CC(C)(CNC(=O)c1cccs1)N1CCOCC1 | - | . | - | . | -
C[C@@H]1C(=O)N(S(=O)(=O)c2ccccc2[N+](=O)[O-])[C@H]1c1ccc(-c2ccccc2)cc1 | . | - | - | - | .
N#C/C(=C(/O)COC(=O)Cc1c[nH]c2ccccc12)c1nc2ccccc2[nH]1 | - | ? | - | 10µM | -
COc1ccc(N2CCN(CCCNC(=O)c3nnc(Cc4ccccc4Cl)o3)CC2)cc1 | - | . | . | . | .
COC(=O)NC(CC(C)=O)c1cccs1 (centres undefined) | . | -[10 µM] | . | -[10 µM] | .
CN(Cc1nc(-c2cccnc2)no1)S(=O)(=O)c1ccc(Br)cc1 | - | 11µM | - | - | -
COc1ccc2c(c1)C(c1ccccc1OC)CC(=O)O2 (centres undefined) | . | - | . | - | .
CC(=O)Nc1ccc(NC(=O)C(C)OC(=O)CNS(=O)(=O)/C=C/c2ccc(C)cc2)cc1 (centres undefined) | - | . | - | . | -
CCN(CC)C1CC(=O)N(c2ccc(Br)cc2)C1=O (centres undefined) | - | 17.8µM | - | 12.6µM | -
Cc1ccc(NC(=O)CSc2ncccn2)cc1S(=O)(=O)N1CCCCC1 | - | . | - | . | -
CCNC(=S)N/N=C/c1cn(Cc2ccccc2F)c2ccccc12 | - | - | - | - | -
C=C1C(=O)OC(CCCCCCCC)C1C(=O)O (centres undefined) | . | - | . | - | .
CCC(C)n1c(SCC(=O)NC(=O)c2cccn2C)nc2ccccc2c1=O (centres undefined) | - | ? | - | 14.1µM | -
COCOc1ccc(Br)cc1C(=O)[C@H]1O[C@H]1c1cccc(OC)c1 | . | -[10 µM] | . | -[10 µM] | .
OC(c1ccccc1)C(O)C(c1ccccc1)N1CCCCC1 (centres undefined) | - | . | - | . | -
N=c1c(S(=O)(=O)c2ccccc2)cc2c(=O)n3ccccc3nc2n1Cc1ccco1 | - | ? | - | ? | -
Cn1nc(C(=O)NC2CCCCC2)c2c1-c1ccccc1S(=O)(=O)C2 | - | - | - | - | -
Nc1ccc(Br)cc1C(=O)O | - | 1.4µM | - | 2.8µM | -
Fc1ccc2[nH]c3c(N4CCc5ccccc5C4)ncnc3c2c1 | - | 3.2µM | - | 11µM | -
COc1cccc(C2=NN(C(=O)c3ccco3)C(O)(C(F)(F)F)C2)c1 (centres undefined) | - | ? | - | 5.62µM | -
Cc1ccc(C(C)C)cc1S(=O)(=O)NCc1ccccn1 | - | ? | - | 14µM | -
CC(=O)NC1=NN(C(C)=O)C(c2ccco2)S1 (centres undefined) | - | - | - | - | -
COc1ccc(C2C=C(c3ccc(F)cc3)NC(=S)N2)cc1OC (centres undefined) | - | ? | - | 8.9µM | ?
Cc1nc(N2CCOCC2)c2c(C(=O)NCCc3ccccc3)c(C)oc2n1 | - | . | . | . | .
SMILES | ERG-DNA inh | Gal4-VP16 FLuc | Giardia killer | RORg inh | a7 integrin act
Cc1cccc(Cn2c(NCCO)nc3c2c(=O)n(C)c(=O)n3C)c1 | - | 4.5µM | - | ? | -
Cn1c(O)c(/C=N/NC(=O)c2cc3ccccc3cc2O)c2ccccc21 | - | ? | - | 7.9µM | -
Cc1ccc(C(=O)Nc2nccs2)s1 | - | - | - | - | -
COC(=O)c1ccc(/C=C2\SC(=S)N(CCCC(=O)NCCCN3CCOCC3)C2=O)cc1 | - | 1.78µM | - | 2.24µM | -
FC(F)Oc1ccc(/C=N/n2c(Cc3ccc(Br)cc3)n[nH]c2=S)cc1 | - | ? | - | 8.9µM | -
O=C(CNC(=O)c1ccccc1F)OCc1nc2ccccc2s1 | - | - | - | - | -
